Records with an inconclusive call do not appear. Some compounds were tested as several samples or in several runs, with calls that do not always agree. The source made the active and inactive calls. Calls follow the shape of the full dose curve.
What was measured:
[1] = target: Acetylcholinesterase (Homo sapiens) (UniProt P22303); experiment: Acetylcholinesterase (AChE) small molecule antagonists: colormetric cell-based qHTS assay (AID 1347395); also: nearly all actives have a fitted effect of over 30% in size; also: potency is read from the fitted curve at half-maximal effect
Acetylcholinesterase (Homo sapiens), sequence (P22303 whole entry, looked up): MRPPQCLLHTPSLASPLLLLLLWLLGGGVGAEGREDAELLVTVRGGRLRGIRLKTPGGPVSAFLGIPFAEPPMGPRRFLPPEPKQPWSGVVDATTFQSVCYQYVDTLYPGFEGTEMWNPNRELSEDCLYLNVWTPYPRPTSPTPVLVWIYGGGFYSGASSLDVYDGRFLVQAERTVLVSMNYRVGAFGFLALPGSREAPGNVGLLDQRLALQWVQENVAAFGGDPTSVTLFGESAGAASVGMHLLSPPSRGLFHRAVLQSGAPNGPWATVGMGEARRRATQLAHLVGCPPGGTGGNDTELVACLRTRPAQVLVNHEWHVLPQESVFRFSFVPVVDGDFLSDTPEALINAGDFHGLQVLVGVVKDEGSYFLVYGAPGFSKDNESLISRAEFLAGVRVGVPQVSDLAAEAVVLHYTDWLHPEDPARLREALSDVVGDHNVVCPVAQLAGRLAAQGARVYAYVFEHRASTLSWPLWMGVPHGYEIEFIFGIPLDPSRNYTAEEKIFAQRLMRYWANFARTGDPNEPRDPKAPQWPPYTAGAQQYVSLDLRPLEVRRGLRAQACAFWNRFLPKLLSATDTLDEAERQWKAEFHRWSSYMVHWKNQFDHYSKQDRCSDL
Outline: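 Neuroblastoma line SH-SY5Y supplied the enzyme; cells were preincubated with compound for 30 min at 37 C and 5% CO2. Acetylthiocholine with DTNB was then added for 90 min at 37 C, and thiocholine was measured by colour.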

[2] = target: Acetylcholinesterase (Homo sapiens) (UniProt P22303); experiment: Acetylcholinesterase (AChE) small molecule antagonists: enzyme-based qHTS assay (AID 1347397); conditions: Potency: AChE enzyme activity inhibition; outcome: AChE enzyme activity inhibition; also: nearly all actives have a fitted effect of over 55% in size
Outline: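 Enzyme inhibition was scored from DTNB-detected thiocholine formed by recombinant human AChE acting on acetylthiocholine. The 30 min compound preincubation and 10 min substrate reaction were both run at room temperature, with DMSO as vehicle control.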

[3] = target: Acetylcholinesterase (Homo sapiens) (UniProt P22303); experiment: Acetylcholinesterase (AChE) small molecule antagonists: fluorescence cell-based qHTS assay (AID 1347398); conditions: Potency: AChE activity; outcome: AChE activity; also: nearly all actives have a fitted effect of over 50% in size; also: potency is read from the fitted curve at half-maximal effect
Outline: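 Endogenous acetylcholinesterase of SH-SY5Y neuroblastoma cells is measured in situ. After overnight attachment and 30 min compound exposure, cells receive acetylthiocholine and Thiolite Green; fluorescence is read after 40 min at room temperature.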

[4] = target: Acetylcholinesterase (Homo sapiens) (UniProt P22303); experiment: Acetylcholinesterase (AChE) small molecule antagonists: enzyme-based qHTS assay with human liver microsomes (AID 1347399); conditions: Potency: qHTS inhibition; outcome: qHTS inhibition; also: nearly all actives have a fitted effect of over 60% in size
Outline: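 Recombinant human AChE (50 mU/mL in the enzyme mix) and human liver microsomes (0.25 mg/mL final) were preincubated with compound and NADPH (0.25 mg/mL final) for 30 min at 37 C. Acetylthiocholine/DTNB was then added; thiocholine was read colorimetrically after 10 min at room temperature.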

Measured: Potency

CO[C@H]1C=CO[C@@]2(C)Oc3c(C)c(O)c4c(O)c(c5c(c4c3C2=O)=NC2(CCN(CC(C)C)CC2)N=5)NC(=O)/C(C)=C\C=C/[C@H](C)[C@H](O)[C@@H](C)[C@@H](O)[C@@H](C)[C@H](OC(C)=O)[C@@H]1C
inactive: [1] | [2] | [3] | [4]

Cc1nn(C)c(Oc2ccccc2)c1/C=N/OCc1ccc(C(=O)OC(C)(C)C)cc1
inactive: [1] | [2] | [3] | [4]

CC(C)CCCC(C)CCCC(C)CCCCC(C)CCCC(C)CCCC(C)C (stereo not given)
inactive: [1] | [2] | [3] | [4]

CC(C)(N)C#N
inactive: [1] | [2] | [3] | [4]

NS(=O)(=O)c1ccc(NC(=O)CCC(=O)O)cc1
inactive: [1] | [2] | [3] | [4]

CCCCCC/C(C=O)=C\c1ccccc1
inactive: [1] | [2] | [3] | [4]

C[Si](C)(C)O[Si](O)(O)O
inactive: [1] | [2] | [3] | [4]

CC1CC(OC(=O)c2ccccc2O)CC(C)(C)C1 (stereo not given)
inactive: [1] | [2] | [3] | [4]

CCCCCCCCCCCC(=O)OCC(O)CO (stereo not given)
inactive: [1] | [2] | [3] | [4]

CCCC(C)c1ccccc1O (stereo not given)
inactive: [1] | [2] | [3] | [4]

CCCCCCCCCCCCCCCCCCN(C)C
inactive: [1] | [2] | [3] | [4]

CCCOc1ccc(S(=O)(=O)N2CCN(CC)CC2)cc1-c1nc2c(CC)n(Cc3ccccn3)nc2c(=O)[nH]1
inactive: [1] | [2] | [3] | [4]

NC(=O)COCCN1CCN(C(c2ccccc2)c2ccc(Cl)cc2)CC1 (stereo not given)
inactive: [1] | [2] | [3] | [4]

O=c1[nH]cc(F)c(=O)[nH]1
20.8 µM (active) and inactive: [1]
inactive: [2] | [3] | [4]

O=Cc1ccc(O)c(O)c1O
inactive: [1] | [2] | [3] | [4]

O=C(CCNNC(=O)c1ccncc1)NCc1ccccc1
inactive: [1] | [2] | [3] | [4]

CC(C)=CCOC(=O)c1ccccc1
inactive: [1] | [2] | [3] | [4]

CC(=O)c1ccccc1[N+](=O)[O-]
inactive: [1] | [2] | [3] | [4]

CCCc1cc(C(N)=S)ccn1
inactive: [1] | [2] | [3] | [4]

CC(=O)N(CC(O)CO)c1c(I)c(C(=O)NCCO)c(I)c(C(=O)NCC(O)CO)c1I (stereo not given)
inactive: [1] | [2] | [3] | [4]

Cc1ccccc1N=C(N)Nc1ccccc1C
inactive: [1] | [2] | [3] | [4]

CCO[Si](CCCN=C=O)(OCC)OCC
inactive: [1] | [2] | [3] | [4]

C=COCCOCCOC=C
inactive: [1] | [2] | [3] | [4]

O=C(OCc1ccccc1)c1ccccc1
inactive: [1] | [2] | [3] | [4]

CC(C)(C)C(=O)C(=O)O
inactive: [1] | [2] | [3] | [4]

CC(C)c1ccccc1O
inactive: [1] | [2] | [3] | [4]

COC(=O)C(C)Oc1ccc(Oc2ncc(C(F)(F)F)cc2Cl)cc1 (stereo not given)
inactive: [1] | [2] | [3] | [4]

NC(=O)c1ccc([N+](=O)[O-])cc1
inactive: [1] | [2] | [3] | [4]

Cc1nnc(NS(=O)(=O)c2ccc(N)cc2)s1
inactive: [1] | [2] | [3] | [4]

CC(O)CNCC(C)O (stereo not given)
inactive: [1] | [2] | [3] | [4]

CCOC(=O)O[C@H](C)OC(=O)c1ccc2c(c1)cc(C(=O)NC1CCN(C(C)C)CC1)n2Cc1cc(-c2ccc(Cl)s2)on1
inactive: [1] | [2] | [4]
active: [3] 41.8 µM

CC(=O)c1nccs1
inactive: [1] | [2] | [3] | [4]

CO[C@@H]1[C@@H](OC(N)=O)[C@@H](O)[C@H](Oc2ccc3c(O)c(NC(=O)c4ccc(O)c(CC=C(C)C)c4)c(=O)oc3c2C)OC1(C)C
inactive: [1] | [2] | [3] | [4]

CC(=O)Nc1ccc(OC(=O)c2ccccc2OC(C)=O)cc1
inactive: [1] | [2] | [3] | [4]

C=Cc1ccccn1
inactive: [1] | [2] | [3] | [4]

CCO[Si](CC)(OCC)OCC
inactive: [1] | [2] | [3] | [4]

CCCCOC(=O)CCC(C)=O
inactive: [1] | [2] | [3] | [4]

CC(C#N)(CCC(=O)O)N=NC(C)(C#N)CCC(=O)O (stereo not given)
inactive: [1] | [2] | [3] | [4]

CC1(C)OC[C@@H](COC(=O)CCc2ccc(OC[C@@H](O)CNCCNC(=O)N3CCOCC3)cc2)O1
inactive: [1] | [2] | [3] | [4]

O=C(O)C(=O)Cc1ccccc1
inactive: [1] | [2] | [3] | [4]

CCN[C@H]1C[C@H](C)S(=O)(=O)c2sc(S(N)(=O)=O)cc21
inactive: [1] | [2] | [3] | [4]

CCOC(=O)n1ccn(C)c1=S
inactive: [1] | [2] | [3] | [4]

COc1ccc(N=[N+]([O-])c2ccc(OC)cc2)cc1
inactive: [1] | [2] | [3] | [4]

O=C1[C@@H]2[C@H]3CC[C@H](C3)[C@@H]2C(=O)N1CCCCN1CCN(c2ncccn2)CC1
inactive: [1] | [2] | [3] | [4]

CC1C(C)(C)C2=C(C(=O)CCC2)C1(C)C (stereo not given)
inactive: [1] | [2] | [3] | [4]

CCC(C)(C)c1ccc(CC(C)CN2C[C@@H](C)O[C@@H](C)C2)cc1 (stereo not given in full)
inactive: [1] | [2] | [3] | [4]

CCCc1ccc(O)cc1
inactive: [1] | [2] | [3] | [4]

CCCS(=O)c1ccc2nc(NC(=O)OC)[nH]c2c1 (stereo not given)
inactive: [1] | [2] | [3] | [4]

CN(C)C(=O)CNC(=O)Cc1ccccc1
inactive: [1] | [2] | [3] | [4]

O=C(O)CC(=O)C(=O)O
inactive: [1] | [2] | [3] | [4]

CCCCCCCCCCCC(=O)Cl
inactive: [1] | [2] | [3] | [4]

C=C(C)C(=O)OCCN(CC)CC
inactive: [1] | [2] | [3] | [4]

O=C(CC(C(=O)OC1CCCCC1)S(=O)(=O)O)OC1CCCCC1 (stereo not given)
inactive: [1] | [2] | [3] | [4]

Cc1ccc(C#N)cc1
inactive: [1] | [2] | [3] | [4]

CC(C)(O)C(=O)c1ccccc1
inactive: [1] | [2] | [3] | [4]

NNc1nnc(NN)c2ccccc12
inactive: [1] | [2] | [3] | [4]

CCCCCCC(O)CCCCCCCCCCC(=O)OC (stereo not given)
inactive: [1] | [2] | [3] | [4]

C=C(C)C(=O)OCCCCCCCCCCCCC
inactive: [1] | [2] | [3] | [4]

Cc1cc(CCC(=O)OCCOCCOCCOC(=O)CCc2cc(C)c(O)c(C(C)(C)C)c2)cc(C(C)(C)C)c1O
inactive: [1] | [2] | [3] | [4]

COc1ccccc1N1CCN(CCCCNC(=O)c2ccc(-c3ccc(C(C)=O)cc3)cc2)CC1
inactive: [1] | [2] | [3] | [4]

Source: PubChem BioAssay (Tox21)
